# In the supplement of paper PMC3334620:
# In all, about 33,000 sequences were measured (“E-score (-0.5 to 0.5)”: median about -0.041, highest 2% from about 0.37 on). The list comes from a sample in which the highest values are over-represented; it also holds similar and randomly drawn sequences.
# Biological target: T1, Ecm22 (UniProt Q05958)
# T1 sequence: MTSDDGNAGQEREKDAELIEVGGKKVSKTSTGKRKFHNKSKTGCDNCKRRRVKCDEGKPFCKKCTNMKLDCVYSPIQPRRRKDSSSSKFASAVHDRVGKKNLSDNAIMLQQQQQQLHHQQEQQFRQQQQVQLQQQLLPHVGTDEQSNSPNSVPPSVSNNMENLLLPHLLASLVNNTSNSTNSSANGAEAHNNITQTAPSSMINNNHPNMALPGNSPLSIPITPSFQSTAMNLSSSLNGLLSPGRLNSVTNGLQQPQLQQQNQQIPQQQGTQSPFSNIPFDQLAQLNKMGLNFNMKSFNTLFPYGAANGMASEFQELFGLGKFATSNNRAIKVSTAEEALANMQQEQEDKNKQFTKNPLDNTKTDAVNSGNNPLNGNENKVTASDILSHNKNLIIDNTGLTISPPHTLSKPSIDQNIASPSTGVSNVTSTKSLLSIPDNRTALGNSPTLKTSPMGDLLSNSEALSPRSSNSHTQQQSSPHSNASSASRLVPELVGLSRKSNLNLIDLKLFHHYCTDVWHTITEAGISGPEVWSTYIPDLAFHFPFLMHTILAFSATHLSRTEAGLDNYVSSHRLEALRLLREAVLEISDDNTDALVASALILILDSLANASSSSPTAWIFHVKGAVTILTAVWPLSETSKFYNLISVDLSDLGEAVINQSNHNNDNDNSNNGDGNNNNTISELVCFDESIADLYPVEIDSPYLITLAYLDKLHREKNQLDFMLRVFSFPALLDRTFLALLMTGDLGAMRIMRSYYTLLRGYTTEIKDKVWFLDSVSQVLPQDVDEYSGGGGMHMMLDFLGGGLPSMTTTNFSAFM
# Assay: PBM E-score (8-mer binding enrichment) (E-score (-0.5 to 0.5)); higher = stronger / more preferred TF binding
# Settings: protein concentration: 200 nM; construct: GST-full length
# Method: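 Universal 'all 10-mer' protein binding microarrays (Agilent AMADID 015681) probed with GST-tagged S. cerevisiae TFs (full-length or DBD) made by in vitro transcription/translation (PURExpress), about 100-200 nM. Bound TF was detected with fluorescent anti-GST. Each ungapped 8-mer (which stands for itself and its reverse complement) is scored by the PBM enrichment score (E-score), a modified Wilcoxon-Mann-Whitney statistic from -0.5 to +0.5, computed with the Universal PBM Analysis Suite. Scale: above 0.35 generally sequence-specific binding.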
row,Sequence,PBM E-score
1,CGTCGATC,0.0984
2,GACGCAAA,0.114
3,AGGGTACA,-0.0565
4,AGCCTGTC,0.0499
5,AGTATAAG,0.109
6,ACGATCGG,0.274
7,CGGATCGA,0.219
8,GTGTACTA,0.207
9,ACGAGTAC,0.421
10,TCACGAAA,-0.00573
11,GCGGTTAA,-0.0219
12,ATTATACG,0.476
13,AAGAACGA,0.453
14,CAAGGGTA,-0.0852
15,GAGTCGCA,0.133
16,AAGTATAT,0.0727
17,ACATCGTG,0.0443
18,AGCTGTAT,-0.124
19,GCTGCATA,-0.114
20,TAAACGGA,0.433
21,CTGTTGCC,-0.265
22,ATAGCCCC,-0.223
23,ACCGTCTG,-0.112
24,CTACGGCA,0.1
25,GCGTACTA,0.152

row,Sequence,PBM E-score
1,ATGTACGC,0.112
2,GAAGAAGC,-0.234
3,CATCGTCG,0.0968
4,AGTACCAA,-0.119
5,CAACGAGA,0.378
6,ACATGGGG,-0.282
7,ACATTCGT,0.37
8,ACGAGGCC,0.376
9,CCATTGGA,-0.162
10,CTTACGAC,0.394
11,ATAGTACC,0.00552
12,ACGAGAAG,0.313
13,CAGAACGG,0.075
14,GCTTCGTA,0.441
15,AACGACGT,0.435
16,AACGACAG,0.412
17,CGTATATC,0.439
18,CACTCGGA,0.198
19,AACCCCGT,0.0296
20,AGCCATTA,0.18
21,CTCGTATC,0.478
22,GCGAGGCC,0.251
23,GAACCGTA,0.248
24,ATAGGAAA,-0.0768
25,ACGAGACT,0.348

row,Sequence,PBM E-score
1,TAACGTGA,-0.142
2,ACCGACCG,0.278
3,ACACGGTA,0.108
4,AACGAATT,0.36
5,CGCCGTAG,0.119
6,GAAGGTTA,-0.016
7,GACGGAGC,-0.0469
8,ACGACTCT,0.308
9,CCGCGTAC,0.231
10,ATTTCGTC,0.0861
11,CGTCTCAC,0.0419
12,ATGATGAC,-0.0358
13,AGAACAAA,0.0892
14,CAGAACGA,0.379
15,AACGCGTT,0.212
16,ACGCTCGG,0.21
17,CACCAGCA,-0.028
18,AGTGTTGA,-0.109
19,AGGATCCT,0.134
20,GACACCCA,-0.171
21,CTCGCAGA,0.0487
22,AGGAGCTA,-0.138
23,CAAGCTTC,0.0567
24,ACGATCTA,0.22
25,GAGTCGGA,0.0868

row,Sequence,PBM E-score
1,ACTTCACC,0.0335
2,CTACGATA,0.311
3,AGGACCAT,0.00977
4,CTTAACGC,-0.0209
5,GTTGAAAC,0.0017
6,ACCCCCCT,-0.25
7,AGCCACGC,-0.14
8,TACGAAGA,0.444
9,CGGTACCA,-0.0083
10,CTGTATAC,0.207
11,CACGTTAC,-0.046
12,ACCTCGTG,0.251
13,ACGAGGCT,0.382
14,ACGGAATG,0.0826
15,CATACGTA,0.288
16,CACGGCGA,0.0797
17,GACGACTC,-0.0985
18,GATCCCGC,0.0461
19,GTTGACCA,-0.16
20,GCATCGTA,0.426
21,GGTACGAA,0.486
22,ATTCGTAG,0.325
23,CTGACGCA,-0.319
24,CATATACC,-0.0901
25,GGAACGTA,0.353

row,Sequence,PBM E-score
1,ATACGAGA,0.484
2,CTTTCGTC,0.0061
3,CATTCCTC,0.0616
4,AGACAAAG,0.0946
5,CGCAACAA,0.0504
6,AACGAACC,0.408
7,ACCGTTCG,0.229
8,ATGGTCTG,-0.0872
9,CCCGTTAA,0.256
10,CCGTATGA,0.396
11,CCCGTAGG,-0.158
12,CGGCAACC,-0.082
13,AACGATAT,0.408
14,TGAATTAA,0.099
15,CGTAGCGA,0.382
16,AGGGACGG,-0.256
17,ACCGAGCT,0.235
18,AACCTCTT,-0.0421
19,TTCGTAAA,0.456
20,GGACGAAC,0.111
21,ACTCGGTC,0.229
22,CTTAACGA,0.432
23,AATTACGA,0.361
24,CGTAAATA,0.377
25,AAGCTGGG,-0.271

row,Sequence,PBM E-score
1,ATGAGAAT,-0.0978
2,CCTCGTAG,0.41
3,CCAAACGG,0.287
4,TCCCTAAA,-0.00662
5,ACTAAACC,-0.00061
6,ACGATACG,0.383
7,GGCATTAC,-0.132
8,CACGACTA,-0.0786
9,CGTAAAAG,0.367
10,AGCGGTGC,0.0264
11,CCGTACGG,0.378
12,CAGGCCTA,-0.218
13,ATTCTCAG,-0.308
14,CTTTTTTA,-0.19
15,AAGACGTC,0.00719
16,CAGCGTCG,0.0918
17,TTCCACAA,-0.0103
18,ACCACAAC,0.0744
19,GGTACACC,0.0576
20,AACGATGG,0.374
21,ACGACGAG,0.38
22,GTATCGAC,0.165
23,AGGGTTAA,-0.0692
24,GGTCCACC,-0.214
25,GCCGGCGA,-0.117

row,Sequence,PBM E-score
1,AACGCCGC,-0.00584
2,CGGATTTC,0.0823
3,CATACGCC,0.182
4,ATGCAAAG,0.0339
5,ACGAGCAT,0.365
6,AGTATGAC,0.0876
7,TCGTACCA,0.488
8,AGTTACGA,0.393
9,GACGATCA,-0.0466
10,ACACGAGA,0.265
11,CACGTATC,0.132
12,CGCGATAG,0.135
13,TATACTGA,0.182
14,CACGAGTA,0.157
15,GCAACGAC,0.417
16,GCAGCGCA,-0.0703
17,CGTATGTC,0.342
18,GACGTTTA,0.303
19,CGACTGAG,0.0682
20,CGGATACC,0.0623
21,CCGAGTGA,0.196
22,GAAAGATC,0.0489
23,GCTGGGGA,-0.211
24,CCTTTCAA,-0.203
25,ATATGGAT,0.133

row,Sequence,PBM E-score
1,GCGTTGAA,0.218
2,AGCCGTAG,0.0779
3,ACTTCGTG,0.116
4,CCCGTTTA,0.433
5,AGAGAAGC,-0.0688
6,AGTGTACA,-0.0734
7,CTTACGCC,0.0486
8,CAACTCTC,-0.11
9,GCATTTAC,-0.0379
10,AATTCTAT,-0.104
11,ATACGGCG,0.406
12,AGGTATAT,-0.117
13,GGCCTCCC,-0.0791
14,ATTTCGTA,0.444
15,CGCGGTAA,0.191
16,CCATCGAA,-0.136
17,AGTATGGC,-0.0838
18,AGGGAGAT,-0.275
19,CGTATAAC,0.473
20,AACGAGTA,0.433
21,CATACGGG,0.36
22,CGGATCTA,0.0938
23,GACGTAAC,-0.079
24,CGGCGACG,0.0233
25,AACCGAGA,0.312

row,Sequence,PBM E-score
1,ACCGTCGT,0.404
2,AGTCCAAA,-0.108
3,CGGGTCGA,-0.00467
4,CCTATAGC,-0.248
5,ACCCTACC,-0.0742
6,GGCATCCC,-0.315
7,AGCGAGGA,0.265
8,AGTATAAC,0.0917
9,AGTATATA,0.341
10,CCCGTATC,0.327
11,CGTACCGA,0.447
12,ATATACCA,0.0649
13,ATCTGTAG,-0.116
14,ACACTGCG,0.0708
15,TAAGAAGA,0.0914
16,ATCGCTCC,0.185
17,CAAACGGA,0.202
18,AAACGCTG,0.0348
19,AAACGCTT,0.00074
